# Test results reported in PubChem BioAssay AID740 (SRMLSC, 2007).
# The whole screen tested about 96,000 compounds, of which about 65 (0.07%) were called active. Many of the other results were omitted from the sample, so actives are more common in it than they were. Values without a mark were called inactive. Rule as the data show it: active = inhibition above about 25%; inactive = the rest.
# Experiment: unspecified inhibition readout at 50 µM (AID 740)
# Conditions: unspecified screen; hits give high values
row,SMILES,inhibition
1,CCOC(=O)c1cnn(-c2ccccc2)c1-n1cccc1C(=O)C(=O)Nc1ccc(F)cc1,0.4%
2,CS(=O)(=O)N1CCN(c2ccccc2NC(=O)Cc2ccc(Cl)cc2)CC1,1.42%
3,COCCNC(=O)C(c1ccccc1)N(CCOC)C(=O)Cn1nnc2ccccc21 (stereo not drawn),37.1% (active)
4,CC(=O)Nc1ccc2c(c1)nc(CCN1CCOCC1)n2C,inactive
5,Cn1nc([N+](=O)[O-])nc1Sc1nnc(-c2ccccc2)o1,28.3% (active)
6,CC(C)(C)OC(=O)NCCc1nnc(SCC(=O)c2ccc(Cl)cc2)o1,inactive
7,O=c1[nH]c2cccnc2n1Cc1ccccc1,88.8% (active)
8,Cc1ccccc1C(=O)Nc1ccc2nc3n(c(=O)c2c1)CCC3,0.71%
9,c1ccc(NC2=Nc3ccccc3CS2)cc1,0.05%
10,CN=C(Nc1cc(C)nn1CCC#N)c1ccc(F)cc1,0.15%
11,CCn1c(SCc2nc(-c3ccccc3)no2)nnc1-c1cccs1,0.11%
12,N#Cc1ccc2ccn(CC(=O)NC3CCCCC3)c2c1,inactive
13,CN1c2ccccc2C(O)=C(C(=O)Nc2ccccc2)S1(=O)=O,inactive
14,COC(=O)C(C(=O)OC)C(C[N+](=O)[O-])c1ccc(OC)cc1 (stereo not drawn),inactive
15,CCOC(=O)c1cnn(-c2ccccc2)c1-n1cccc1C(=O)C(=O)Nc1ccccc1C(F)(F)F,74.2% (active)
16,COc1ccccc1NC(=O)c1cc(C(=O)O)ccc1C(=O)O,inactive
17,C(=C\c1ccccc1)/CSc1nnc(-c2cccnc2)o1,0.18%
18,O=C(O)c1ccc(CN2C(=O)CSC2=S)cc1,inactive
19,COc1ccc(-c2cc(C(F)(F)F)nc(N3CCN(Cc4ccccc4)CC3)n2)cc1OC,inactive
20,Cc1ccccc1N(CC(=O)NC1CCCC1)C(=O)c1oc(C(C)(C)C)cc1C,2.02%
21,CS(=O)(=O)c1nc(-c2ccccc2)cc(C(F)(F)F)n1,inactive
22,CCOC(=O)CC(=O)CSc1nnc2sc3ccccc3n12,6.25%
23,C=CCOc1ccc(/C(CC)=N/O)c(OC)c1,1.57%
24,CC(=O)N1CCN(S(=O)(=O)c2cccc(C(=O)Nc3nc4c(s3)CCCC4)c2)CC1,0.78%
25,CC(C)(C)c1ccc(OCCN2CCCC2)cc1,inactive
26,CC(C)c1ccc(C2NC(=O)NC3=C2CCc2ccccc23)cc1 (stereo not drawn),5.37%
27,CCSc1nnc([C@H](Cc2ccccc2)NC(=O)OC(C)(C)C)o1,26.7% (active)
28,CCS(=O)(=O)Nc1cccc(-c2nc3cccnc3s2)c1C,28.6% (active)
